Cruzain Triton: cruzain (T. cruzi) inhibition with detergent. purified cruzain, Z-FR-AMC fluorescence, 0.01% Triton. Potency, µM, for the others: max response, negative = inhibition, hits mostly inhibitors. 200,000 tested, 0.43% active;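 note: plate controls were neutral wells for no effect and buffer without enzyme for full effect; nearly all actives have a fitted effect of over 40% in size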
Target sequence (P25779 123-467 limits assumed): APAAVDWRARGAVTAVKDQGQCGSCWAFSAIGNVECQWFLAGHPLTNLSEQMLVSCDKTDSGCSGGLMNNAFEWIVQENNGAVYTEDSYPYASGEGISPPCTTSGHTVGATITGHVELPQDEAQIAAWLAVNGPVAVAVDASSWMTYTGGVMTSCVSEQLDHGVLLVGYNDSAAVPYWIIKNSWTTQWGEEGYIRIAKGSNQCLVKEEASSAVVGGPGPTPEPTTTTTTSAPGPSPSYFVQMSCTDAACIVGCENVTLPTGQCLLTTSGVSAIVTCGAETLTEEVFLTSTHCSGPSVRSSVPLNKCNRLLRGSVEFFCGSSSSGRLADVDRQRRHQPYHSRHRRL
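Compounds were screened in titration against cruzain (1.5 nM) with 0.01% Triton X-100 to counter colloidal aggregation. Activity was the AMC fluorescence increase over 60 s after adding 2 uM Z-FR-AMC at pH 5.5.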
Cruzain noTriton: inhibitors of Trypanosoma cruzi cruzain without detergent | P25779 | purified cruzain, Z-FR-AMC fluorescence, no detergent | Potency, µM, without a hit: max response, negative = inhibition, most hits filed as inhibitors | 200,000 tested, 2.3% active | AID 1476;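 note: plate controls were enzyme without inhibitor for no effect and buffer without enzyme for full effect; nearly all actives have a fitted effect of over 40% in size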
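Detergent-free condition (0.00005% Triton X-100) in acetate buffer pH 5.5 with DTT. 1.5 nM enzyme and compound were pre-mixed 15 min, then 2 uM Z-FR-AMC substrate added; reaction progress from fluorescence change between first and third reads (60 s).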
Numbers without * were called inactive; ? = inconclusive; ! = not confirmed by another sample. Only some compounds are listed: those with a hit (about 2.5% of all), similar ones and a draw of the others. Calls come from the whole dose curve; as a rule, active = well fitted curve in the direction sought with a large enough effect; inconclusive = small, poorly fitted or top-dose-only effect, or another doubt; inactive = no such curve, though single readings can be large; an effect the other way counts as inactive or inconclusive. Potency is the fitted concentration of half-maximal effect.

SMILES	Cruzain Triton	Cruzain noTriton
Cc1cccc(NC(=O)c2oc3ccc(S(=O)(=O)N4CCCCC4)cc3c2C)c1C	2%	-10%
Cc1ccc(CNC(=O)CSc2ncc3c(n2)-c2ccc(Cl)cc2N(Cc2ccccc2)S3(=O)=O)cc1	0%	-7%
CCCOc1ccc(-c2cccc(NS(=O)(=O)c3cc(OC)ccc3OC)c2)nn1	-6%	-15%
Cn1c(=O)n(C)c2cc(N3CCCCC3)c(NC(=O)c3ccc(C(C)(C)C)cc3)cc21	-1%	-1%
COC(=O)c1c(NC(=O)Nc2ccc(Cl)cc2)sc(C)c1C	0%	25µM*!
O=C(COC(=O)C1CCCCC1)Nc1ccc(N2CCCCC2)cc1	-16%	-5%
CCc1cccc(CC)c1NC(=O)CCS(=O)(=O)c1ccc(Br)cc1	0%	-15%
COc1cc(C2C(=O)N(C3CCCCC3)CC(=O)N2CCc2ccccc2)ccc1OC(C)C (stereo not drawn)	0%	2%
CCOC(=O)Cc1csc(NC(=O)CSc2ncnc3c2cnn3-c2ccccc2Cl)n1	-8%	4%
CC(C)Cc1nn2c(=O)cc(COC(=O)c3cccc(NS(C)(=O)=O)c3)nc2s1	-1%	0%
COc1ccccc1NC(=O)Cn1c(=O)n(Cc2cccs2)c(=O)c2cccnc21	-3%	15%
CCOC(=O)c1c(Nc2ccc(Cl)cc2)sc(/C=C2\C=Nc3ccccc32)c1O	-3%	7.9µM*
CC1=C(C(=O)Nc2ccccc2)C(c2ccccc2Cl)n2ncc(C(=O)Nc3cccc(C)c3)c2N1 (stereo not drawn)	-5%	20µM*
COc1cc2c(cc1NC(=O)CSc1nc3cc(Cl)ccc3s1)oc1ccccc12	-3%	7.9µM*
O=C(N/N=C/c1cccs1)c1n[nH]c2c1CCC2	-4%	1%
CCC1CSC(Nc2ccc(C(=O)/C=C/c3ccc(Br)cc3)cc2)=N1 (stereo not drawn)	-11%	25µM*
COc1cc(/C=C2/SC(=S)N(CC(=O)Nc3nc4ccccc4s3)C2=O)cc(OC)c1OC	-4%	13µM*
O=C(Nc1nc(-c2ccc3c(c2)OCCO3)cs1)c1ccc(S(=O)(=O)N2CCCCC2)cc1	-1%	13µM*
CCC(c1nnnn1Cc1ccco1)N(Cc1ccccc1OC)Cc1cc2cc(C)ccc2[nH]c1=O (stereo not drawn)	-9%	-13%
CC(C)(C)C(=O)Cn1c(=O)n(-c2ccc(Cl)cc2)c(=O)c2c3c(sc21)CCCC3	-2%	3%
Cc1cc(C)cc(-n2c(SCC(=O)N3CCCCCC3)nc3c([nH]c4ccccc43)c2=O)c1	1%	11%
CCOC(=O)c1c(-c2ccc(OC)c(OC)c2)csc1NC(=O)c1ccc(C)cc1	-2%	5%
CCC(=O)Oc1oc(-c2ccccc2)nc1C=Nc1ccccc1OC	-18%	-15%
CCOc1ccc(NC(=O)c2sc3nc4c(cc3c2N)CN(Cc2ccccc2)CC4)cc1	-2%	10%
CCC/C=C(\CCC)C(NS(=O)(=O)c1ccc(C(F)(F)F)cc1)c1ccc(C(=O)OC)cc1 (stereo not drawn)	-4%	-12%
SMILES	Cruzain Triton	Cruzain noTriton
N#C/C(=C/c1cn(Cc2ccc(F)cc2)c2ccccc12)C(=O)Nc1cccc(Cl)c1	-3%	7.9µM*
Cc1ccc(-n2c(=S)[nH]c3nc4c(cc3c2=O)COC(C)(C)C4)cc1	-3%	?
O=C(CNC(=O)c1ccc(Cl)cc1)OCc1nc2ccccc2s1	14µM*	16µM*
O=C1/C(=C/c2ccc([N+](=O)[O-])cc2)C=C(c2ccccc2)N1c1ccccc1	-2%	13µM*
Cc1cc(NC(=O)COC(=O)c2cc3c(s2)CCC(C)C3)no1 (stereo not drawn)	2%	32µM*
Cc1ccc(-c2nnn3c2nc(NCC(C)c2ccccc2)c2ccccc23)cc1 (stereo not drawn)	0%	5µM*
O=C(NCCc1ccc(Cl)cc1)C(=O)NCC(c1cccs1)S(=O)(=O)c1cccs1 (stereo not drawn)	-5%	6%
Cc1cc2nc([C@H](C)C(=O)c3ccc(Cl)cc3)c(=O)[nH]c2cc1C	1%	-5%
CCCCOc1ccc(CNC(=O)C2CCN(c3nnc(-n4cccc4CNc4ccc(C)cc4)s3)CC2)cc1	-4%	-10%
Cc1ccc2nc(SCC(=O)NCc3cccs3)c(C#N)cc2c1	6%	10µM*
O=S1(=O)c2ccccc2N(Cc2ccc(Cl)cc2)c2ccccc21	-2%	21%
O=C(NCc1ccccc1)C12CN(Cc3ccccc3)CC1C(c1cccc([N+](=O)[O-])c1)=NO2 (stereo not drawn)	4%	-26%
O=C(Cn1c2ccccc2c(=O)c2ccccc21)N/N=C/c1cc([N+](=O)[O-])ccc1N1CCCCCC1	-2%	6.3µM*
CCOC(=O)C1CCN(C(c2cccc(F)c2)c2c(O)cc(C)n(CCOC)c2=O)CC1 (stereo not drawn)	3%	8%
C/C(=N\NC(=O)c1ccc(C)cc1C)c1ccc2c(c1)Nc1ccccc1S2	-2%	?
O=C(CSc1nc2ncccc2o1)Nc1cccc(C(F)(F)F)c1	-3%	-1%
CCN(CC)CCN1CCn2c3c(c4cc(C)ccc42)CCCC31 (stereo not drawn)	-8%	-4%
COc1ccc(C2/C=C\CN(C(=O)OCC3c4ccccc4-c4ccccc43)CC(=O)N2Cc2cccc(F)c2)cc1 (stereo not drawn)	-2%	25µM*
CCn1c(CNC(=O)Cc2ccc(OC)cc2)nnc1SCC(=O)Nc1nccs1	5%	-7%
CN(CCc1ccc(Cl)c(Cl)c1)C[C@@H](O)COc1ccc(NS(C)(=O)=O)cc1	-4%	4%
O=C(NCc1ccc2c(c1)CCN2C(=O)c1ccc(Cl)cc1)c1ccco1	-3%	-3%
Cc1nc(NC2CCCCC2)c2nc(-c3ccccc3)n(CC3CCN(C)CC3)c2n1	-3%	-2%
Oc1ccccc1C1Nc2cccc3cccc(c23)N1	-10%	-19%
O=S(=O)(NCc1ccccc1)c1ccc2[nH]c3c(c2c1)CCCCC3	-14%	?
COc1ccc(-c2nn3c(-c4ccccn4)nnc3s2)cc1OC	-5%	-13%
SMILES	Cruzain Triton	Cruzain noTriton
CCc1ccc(C(=O)COC(=O)CNC(=O)CNC(=O)Cc2ccccc2)cc1	3%	-12%
COC(=O)c1cc(NC(=O)c2cc3c(-c4ccccc4F)nn(C)c3s2)cc(C(=O)OC)c1	0%	15%
Cc1ccc(N(C(=O)Cn2nnc(-c3ccc(C)o3)n2)C(C(=O)NC2CCCC2)c2ccco2)cc1 (stereo not drawn)	6%	25µM*
CCNc1ncc2ncc(=O)n(C[C@H]3CCCO3)c2n1	-15%	-14%
CS(=O)(=O)N1CCc2cc(-c3csc(NC(=O)Cc4ccccc4)n3)ccc21	-1%	?
Cc1ccc(-c2csc(NC(=O)CCCc3cccs3)n2)cc1	0%	7.9µM*
COC(=O)c1c(-c2cccs2)csc1NC(=O)COc1ccccc1	-16%	-20%
Cc1ccc(C(=O)Oc2oc(-c3ccco3)nc2C=Nc2ccccc2)cc1	10µM*	13µM*

Assay outcomes deposited in PubChem BioAssay by National Center for Advancing Translational Sciences (NCATS).
